The target in this experiment is T1, SALL4 ZFC4 WT (HT-SELEX) (Mus musculus, UniProt Q8BX22 870-940).
T1 sequence: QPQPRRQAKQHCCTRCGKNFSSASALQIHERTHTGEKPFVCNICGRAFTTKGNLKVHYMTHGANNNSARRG
Briefly: HT-SELEX; high values mean tight binding. As to conditions: protein: recombinant; vector His6-GST; dsDNA, one strand shown. The procedure, abridged:
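DNA from a random library (1.5 µg in the first cycle, 200 ng afterwards) was incubated with purified recombinant mouse SALL4 zinc finger cluster 4, residues 870–940 (1 µg), for 10 min at room temperature in 100 µl buffer: 10 mM Tris–HCl pH 7.5, 50 mM NaCl, poly(dI-dC), DTT. Bound complexes were pulled down on Ni2+ beads, washed and PCR-amplified, and the selection was repeated for up to 6 cycles in triplicate. MiSeq reads were scanned for 6-mers, and binding signal is each canonical k-mer's read fraction as fold change over the initial random library.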
AGGGAA: the binding signal stood at 0.891 ± 0.0417 fold-change vs cycle 0.
The figure for TAGTCA is 1.26 ± 0.0279 fold-change vs cycle 0.
The figure for AAAGTC is 1.1 ± 0.0483 fold-change vs cycle 0.
The figure for AATCGC is 0.437 ± 0.0162 fold-change vs cycle 0.
Consider AAGGGA, for which the binding signal is 0.928 ± 0.0784 fold-change vs cycle 0.
The figure for CCGAAA is 0.495 ± 0.0231 fold-change vs cycle 0.
As for CCAAGG, the figure is 0.457 ± 0.0202 fold-change vs cycle 0; as for ATCGAA, 1.17 ± 0.0408 fold-change vs cycle 0.
As for CTTCAA, the figure is 1.25 ± 0.0505 fold-change vs cycle 0.
Take ACCGTA: the binding signal came to 0.728 ± 0.0197 fold-change vs cycle 0.
The figure for ACGTAA is 1.19 ± 0.0733 fold-change vs cycle 0; for CAGTGA it is 0.806 ± 0.0191 fold-change vs cycle 0; for GGGTCA it is 0.435 ± 0.0224 fold-change vs cycle 0.
As for ACGACC, the figure is 0.308 ± 0.026 fold-change vs cycle 0; as for AATACA, 2.08 ± 0.131 fold-change vs cycle 0; as for AGGTTG, 0.791 ± 0.0234 fold-change vs cycle 0.
Regarding ACACAC, the binding signal is 0.701 ± 0.0589 fold-change vs cycle 0.
The figure for AAAGGT is 1.26 ± 0.075 fold-change vs cycle 0; for ATGTTG it is 1.2 ± 0.026 fold-change vs cycle 0; for AAGTCC it is 0.762 ± 0.0144 fold-change vs cycle 0.
For AGCCTA, the binding signal was 0.614 ± 0.0322 fold-change vs cycle 0.
As for CAACAA, the figure is 1.1 ± 0.0197 fold-change vs cycle 0; as for TAGCCA, 0.536 ± 0.0328 fold-change vs cycle 0.
TCAAAA: the binding signal came out at 1.67 ± 0.118 fold-change vs cycle 0.
Turning to CACATA, the binding signal is 1.22 ± 0.0607 fold-change vs cycle 0.
For GATAAA, the binding signal worked out at 2.01 ± 0.0629 fold-change vs cycle 0.
The figure for AGCACC is 0.328 ± 0.0258 fold-change vs cycle 0; for CGAATA it is 1.1 ± 0.0554 fold-change vs cycle 0.
The figure for CAAAGC is 0.565 ± 0.00649 fold-change vs cycle 0.
As for GTATCA, the binding signal came out at 1.39 ± 0.0637 fold-change vs cycle 0.
Regarding GGCTAC, the binding signal was found to be 0.316 ± 0.0371 fold-change vs cycle 0.
As for CTTTTC, the figure is 1.14 ± 0.0195 fold-change vs cycle 0; as for AGAGAT, 1.51 ± 0.0705 fold-change vs cycle 0; as for ATCCAC, 0.828 ± 0.0223 fold-change vs cycle 0.
The figure for TAAGTA is 2.21 ± 0.113 fold-change vs cycle 0; for CGGAGA it is 0.359 ± 0.025 fold-change vs cycle 0; for CATTCC it is 0.85 ± 0.0367 fold-change vs cycle 0.
The figure for CACAGA is 0.669 ± 0.0131 fold-change vs cycle 0; for ATGACA it is 1.36 ± 0.0915 fold-change vs cycle 0.
As for GATCCA, the binding signal was 0.791 ± 0.0326 fold-change vs cycle 0.

(Values after paper PMC9838217, “Structure of SALL4 zinc finger domain reveals link between AT-rich DNA binding and Okihiro syndrome”.)
